Measurements from the supplement of paper PMC12669032.
Unmarked numbers belong to inactive results.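 The calls were made as follows: active = AUC reduced over 20% with Padj below 0.05 in at least 2 of 3 replicates; inactive = otherwise.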

Key:
Roseburia intestinalis = assay: growth AUC relative to DMSO control (median of replicates) (fraction); higher = more growth (less inhibition), active = hit call of the paper; settings: 20 µM; 24 h
Summary of the method: (§1)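 Gut bacterial monocultures were grown anaerobically at 37 °C in mGAM, starting at OD600 0.05, with 20 µM compound (1% DMSO) in round-bottom 96-well plates under pierced gas-permeable seals. OD600 was read hourly for 24 h. Area under the growth curve (minimum OD set to 0) was normalised to the plate median of DMSO controls, or to row and column medians on the industrial chemical plate. The value is the median of three biological replicates grown on separate days.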

Streptococcus salivarius = assay: as above; settings: 20 µM; 24 h
Summary of the method: as §1

SMILES | growth AUC (Roseburia intestinalis) | growth AUC (Streptococcus salivarius)
Oc1ccc2nc(-c3cscn3)[nH]c2c1 | 1.03 | 1.07
CCCCCCC(C)OC(=O)COc1nc(F)c(Cl)c(N)c1Cl (stereo not given) | 0.967 | 0.966
CCN(CC)c1nc(C)cc(=O)[nH]1 | 1.01 | 1.04
C#CCOC(=O)[C@@H](C)Oc1ccc(Oc2ncc(Cl)cc2F)cc1 | 1.06 | 0.959
CCCCOCCOC(=O)COc1nc(Cl)c(Cl)cc1Cl | 0.995 | 0.998
Cc1ccc(C)c(O)c1 | 0.996 | 1.09
CC(C)C(O)(c1ccc(OC(F)(F)F)cc1)c1cncnc1 (stereo not given) | 1.04 | 1.04
Cc1ccc(Cl)cc1 | 1 | 1.02
NC(=O)Cc1cccc2ccccc12 | 1.05 | 1.05
COC1CCC2(CC1)NC(=O)C(c1cc(C)ccc1C)=C2O (stereo not given) | 0.986 | 1.03
O=C(O)c1ccc(Cl)cc1Cl | 0.997 | 1
N#Cc1ccc(CC(=NNC(=O)Nc2ccc(OC(F)(F)F)cc2)c2cccc(C(F)(F)F)c2)cc1 (mixture of isomers) | 0.954 | 1.02
NC(Cn1cncn1)C(=O)O (stereo not given) | 1 | 0.998
CCCN(CCOc1c(Cl)cc(Cl)cc1Cl)C(N)=O | 0.939 | 0.972
C#CC(C)N(C)C(=O)Nc1ccc(Cl)cc1 (stereo not given) | 0.992 | 0.993
S=C([S-])NCCNC(=S)[S-].[Mn+2] | 0.96 | 1.07
COCC(=O)N(c1c(C)cccc1C)C(C)C(=O)O (stereo not given) | 1.01 | 1.01
O=C(O)Cc1c(Cl)ccc(Cl)c1Cl | 0.979 | 1.01
O=C(O)COc1cccc(Cl)c1Cl | 1.15 | 0.973
COC(=O)c1ccc(C(F)(F)F)nc1S(=O)(=O)[N-]C(=O)Nc1nc(OC)cc(OC)n1.[Na+] | 0.941 | 1.02
CC(C)N(C(=O)C(=O)O)c1ccccc1 | 1.02 | 1.02
Oc1ccccc1 | 1.04 | 0.987
COC(=O)c1ccccc1S(=O)(=O)NC(=O)Nc1nc(OC(F)F)cc(OC(F)F)n1 | 1.01 | 0.994
Cc1cccc(C)c1O | 0.942 | 0.968
CC(C)(c1ccc(O)cc1)c1ccc(O)cc1 | 1.06 | 1.01
Cc1ccc2c(c1)[C@H](Nc1nc(N)nc(C(C)F)n1)[C@@H](C)C2 (stereo not given in full) | 0.948 | 1.01
CCN(Cc1c(F)cccc1Cl)c1c([N+](=O)[O-])cc(C(F)(F)F)cc1[N+](=O)[O-] | 0.864 | 0.926

SMILES | growth AUC (Roseburia intestinalis) | growth AUC (Streptococcus salivarius)
c1ccc2c(c1)Cc1ccccc1-2 | 1 | 0.985
Oc1cccc2ccccc12 | 0.952 | 0.986
COC(=O)c1c(Cl)ccc(Cl)c1OC | 0.982 | 1.04
CCCCC(CC)COC(=O)COc1cc(Cl)c(Cl)cc1Cl (stereo not given) | 0.966 | 1
O=C(O)c1cccc2nnsc12 | 0.989 | 1.01
FC(F)(F)/N=C1\SC(=Nc2ccccc2)N(c2ccccc2)\C1=N\C(F)(F)F | 0.922 | 0.946
O=C(NCc1ncc(C(F)(F)F)cc1Cl)c1c(Cl)cccc1Cl | 0.968 | 0.967
CCOC(=O)NCCOc1ccc(Oc2ccccc2)cc1 | 0.984 | 0.976
NC(=O)C1CO1 (stereo not given) | 0.855 | 1.01
COC(=O)c1ccc(I)cc1S(=O)(=O)[N-]C(=O)Nc1nc(C)nc(OC)n1.[Na+] | 0.934 | 0.948
CN1CCC[C@H]1c1cccnc1 | 0.933 | 0.949
NC(=O)c1nn(-c2c(Cl)cc(C(F)(F)F)cc2Cl)c(N)c1S(=O)C(F)(F)F (stereo not given) | 0.992 | 0.977
CCCCCCCCCC[N+](C)(C)Cc1ccccc1.[Cl-] | 0.885 | 0.926
CCSc1nc(NC(C)C)nc(NC(C)C)n1 | 0.96 | 0.999
CC(C)N(C(=O)CS(=O)(=O)[O-])c1ccccc1.[Na+] | 1.02 | 0.997
COC1CCC2(CC1)NC(=O)C(c1cc(C)ccc1C)C2O (stereo not given) | 0.974 | 1.04
CCNc1nc(N)nc(Cl)n1 | 1.01 | 1.03
Cc1ccc(C(C)NC(=O)[C@@H](NC(=O)OC(C)C)C(C)C)cc1 (stereo not given in full) | 0.956 | 0.963
CCc1cccc(C)c1NC(=O)C(=O)O | 0.953 | 0.994
CCOC(=O)C1CC(=O)C(=C(O)C2CC2)C(=O)C1 (stereo not given) | 1 | 0.988
ClC=C(c1ccc(Cl)cc1)c1ccc(Cl)cc1 | 0.932 | 0.928
CCCCOC(=O)C(C)Oc1ccc(Oc2ccc(C(F)(F)F)cn2)cc1 (stereo not given) | 0.932 | 0.974
CC(C)c1nn(C(=O)NC(C)(C)C)c(=O)n1N | 1.02 | 1.01
CCCOC(=O)c1ccc(C(=O)OCCC)nc1 | 0.977 | 0.996
CCOC(=O)C(C)Oc1ccc(Oc2nc3ccc(Cl)cc3o2)cc1 (racemic) | 1.02 | 1.01
CCOC(=O)C(C)N(C(=O)c1ccccc1)c1ccc(Cl)c(Cl)c1 (stereo not given) | 0.958 | 0.947
Cc1nn(C)c(OCC(=O)c2ccccc2)c1C(=O)c1ccc(Cl)cc1Cl | 0.981 | 1.01

SMILES | growth AUC (Roseburia intestinalis) | growth AUC (Streptococcus salivarius)
COC(=O)c1ccc(C(=O)OC)cc1 | 0.997 | 0.951
Nc1nc2ccccc2[nH]1 | 0.901 | 0.953
CCCCCCCCOC(=O)COc1cc(Cl)c(Cl)cc1Cl | 0.953 | 0.875
Cn1cc(C(=O)Nc2ccccc2-c2cc(F)c(F)c(F)c2)c(C(F)F)n1 | 0.997 | 0.966
CNC(=O)/C(=N/OC)c1ccccc1COc1cc(C)ccc1C | 1.02 | 1.06
c1ccc2cc3ccccc3cc2c1 | 0.933 | 0.919
CCCCCCCC(=O)Oc1c(Br)cc(C#N)cc1Br | 0.935 | 0.937
CCOC(=O)[C@@H](C)Oc1ccc(Oc2nc3ccc(Cl)cc3o2)cc1 | 0.975 | 1.05
O=S(=O)(Oc1ccc(Cl)cc1)c1ccccc1 | 0.988 | 0.955
CS(=O)(=O)c1ccc(C(=O)C2C(=O)C(O)CC(O)C2=O)c(Cl)c1COCC(F)(F)F (stereo not given) | 1.03 | 1.03
CCOC(=O)c1ccc(O)cc1 | 0.888 | 1.01
COC(=O)c1ccccc1S(=O)(=O)NC(=O)n1nc(OCC(C)O)n(C)c1=O (stereo not given) | 1.01 | 1
Cc1c(Br)c2ccc(F)cc2n1S(=O)(=O)c1ncn(S(=O)(=O)N(C)C)n1 | 1.06 | 1.06
N#Cc1cc(Cl)c(O)c(Cl)c1 | 1.08 | 1.02
CCOC(=O)Cn1c(=O)sc2cccc(Cl)c21 | 0.968 | 0.961
COc1cc(OC)nc(Sc2cccc3c2C(=O)OC3C)n1 (stereo not given) | 0.988 | 0.977
COc1c(I)cc(C#N)cc1I | 0.989 | 0.982
Oc1ccc2ccccc2c1N=Nc1ccccc1 | 1.13 | 0.914
COC(=O)C(C)Oc1cc(Cl)c(Cl)cc1Cl (stereo not given) | 1.01 | 1.02
CCOCOc1ccc(C(=O)Nc2cccc(Cl)c2Cl)cc1 | 1 | 0.989
CCCCCCCC/C=C\CCCCCCCCCCCC(=O)O | 0.973 | 0.898
CC1CN(C2CCCCCCCCCCC2)CC(C)O1 (mixture of isomers) | 0.992 | 1
CCCCN(C)C(=O)Nc1ccc(Cl)c(Cl)c1 | 0.956 | 0.971
COc1ccc(Oc2ccc(NC(=O)N(C)C)cc2)cc1 | 0.99 | 0.988
[O-][n+]1nc(-n2ccnc2)nc2ccc(Cl)cc21 | 0.984 | 1
COc1nc(N)nc(C(F)(F)F)n1 | 1.05 | 1
